Measured values as given in PubChem BioAssay AID1159580 (chemical genetic matrix, 2015).
The whole screen tested about 5,500 compounds, of which about 2,000 (36%) were called active. Inconclusive results (about 18%) are left out. No stated cut-off is given here; in the data, active means normalized growth mostly below about 0.91 (no sharp cut-off); inconclusive means no clear call, values can overlap the other calls; inactive means mostly above about 0.92. This is one part of the list.

Experiment: chemical genetic growth profiling, strain panel (AID 1159580);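 further: tested at 20 µM; growth read once vehicle control cultures reached saturation at 30 °C; 1 = growth at the plate median or of vehicle wells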
Settings: growth OD

Measured: normalized growth

Clc1ccc(COC(Cn2ccnc2)c2ccc(Cl)cc2Cl)cc1 (stereo unspecified)
active: S. cerevisiae deletion strains, locus YJR066W, strain TOR1, stronger effect = lower value 0.00125 | S. cerevisiae deletion strains, locus YJR075W, strain HOC1, stronger effect = lower value 0.0611 | S. cerevisiae deletion strains, locus YKL009W, strain mrt4, stronger effect = lower value 0.0921 | S. cerevisiae deletion strains, locus YKL068W, stronger effect = lower value 0.0732 | S. cerevisiae deletion strains, locus YKL085W, strain MDH1 (second series), stronger effect = lower value 0.0674 | S. cerevisiae deletion strains, locus YKL085W, strain MDH1, stronger effect = lower value 0.0674 | S. cerevisiae deletion strains, locus YKL160W, strain elf1, stronger effect = lower value 0.0682 | S. cerevisiae deletion strains, locus YKL190W, strain CNB1, stronger effect = lower value 0.0459 | S. cerevisiae deletion strains, locus YKR001C, strain vps1, stronger effect = lower value 0.0628 | S. cerevisiae deletion strains, locus YKR026C, strain gcn3, stronger effect = lower value 0.0617 | S. cerevisiae deletion strains, locus YKR091W, strain srl3, stronger effect = lower value 0.0578 | S. cerevisiae deletion strains, locus YLL001W, strain dnm1, stronger effect = lower value 0.0616 | S. cerevisiae deletion strains, locus YLL026W, stronger effect = lower value 0.0557 | S. cerevisiae deletion strains, locus YLL041C, strain sdh2, stronger effect = lower value 0.0556 | S. cerevisiae deletion strains, locus YLR027C, strain aat2, stronger effect = lower value 0.0535 | S. cerevisiae deletion strains, locus YLR039C, strain RIC1, stronger effect = lower value 0.0808 | S. cerevisiae deletion strains, locus YLR058C, strain SHM2, stronger effect = lower value 0.0475 | S. cerevisiae deletion strains, locus YLR102C, strain apc9, stronger effect = lower value 0.0627 | S. cerevisiae deletion strains, locus YLR113W, strain HOG1, stronger effect = lower value 0.128 | S. cerevisiae deletion strains, locus YLR221C, strain rsa3, stronger effect = lower value 0.0566 | S. cerevisiae deletion strains, locus YLR258W, strain gsy2, stronger effect = lower value 0.0569 | S. cerevisiae deletion strains, locus YLR262C, strain YPT6 (second series), stronger effect = lower value 0.0789 | S. cerevisiae deletion strains, locus YLR262C, strain YPT6, stronger effect = lower value 0.112 | S. cerevisiae deletion strains, locus YLR268W, strain sec22, stronger effect = lower value 0.0635 | S. cerevisiae deletion strains, locus YLR320W, strain mms22, stronger effect = lower value 0.139 | S. cerevisiae deletion strains, locus YLR330W, strain CHS5, stronger effect = lower value 0.0517 | S. cerevisiae deletion strains, locus YLR342W, strain FKS1 (second series), stronger effect = lower value 0.0624 | S. cerevisiae deletion strains, locus YLR342W, strain FKS1, stronger effect = lower value 0.0696 | S. cerevisiae deletion strains, locus YLR357W, strain rsc2, stronger effect = lower value 0.121 | S. cerevisiae deletion strains, locus YLR370C, strain arc18, stronger effect = lower value 0.0609 | S. cerevisiae deletion strains, locus YLR371W, strain rom2, stronger effect = lower value 0.0612 | S. cerevisiae deletion strains, locus YLR384C, strain iki3, stronger effect = lower value 0.0595 | S. cerevisiae deletion strains, locus YLR418C, strain cdc73, stronger effect = lower value 0.089 | S. cerevisiae deletion strains, locus YML016C, strain PPZ1, stronger effect = lower value 0.046 | S. cerevisiae deletion strains, locus YML032C, strain rad52, stronger effect = lower value 0.0629 | S. cerevisiae deletion strains, locus YML120C, strain ndi1, stronger effect = lower value 0.0559 | S. cerevisiae deletion strains, locus YML124C, strain tub3, stronger effect = lower value 0.06 | S. cerevisiae deletion strains, locus YMR058W, strain fet3, stronger effect = lower value 0.0614 | S. cerevisiae deletion strains, locus YMR078C, strain ctf18, stronger effect = lower value 0.0711 | S. cerevisiae deletion strains, locus YMR125W, strain sto1, stronger effect = lower value 0.0771 | S. cerevisiae deletion strains, locus YMR129W, stronger effect = lower value 0.0559 | S. cerevisiae deletion strains, locus YMR205C, strain PFK2, stronger effect = lower value 0.0917 | S. cerevisiae deletion strains, locus YMR223W, strain ubp8, stronger effect = lower value 0.0593 | S. cerevisiae deletion strains, locus YMR231W, strain pep5, stronger effect = lower value 0.125 | S. cerevisiae deletion strains, locus YMR263W, strain SAP30, stronger effect = lower value 0.055 | S. cerevisiae deletion strains, locus YMR307W, strain GAS1, stronger effect = lower value 0.123 | S. cerevisiae deletion strains, locus YNL067W, strain RPL9B, stronger effect = lower value 0.0483 | S. cerevisiae deletion strains, locus YNL071W, strain lat1, stronger effect = lower value 0.0586 | S. cerevisiae deletion strains, locus YNL128W, strain TEP1, stronger effect = lower value 0.0622 | S. cerevisiae deletion strains, locus YNL153C, strain GIM3, stronger effect = lower value 0.0497 | S. cerevisiae deletion strains, locus YNL183C, strain NPR1, stronger effect = lower value -0.00516 | S. cerevisiae deletion strains, locus YNL209W, strain ssb2, stronger effect = lower value 0.0633 | S. cerevisiae deletion strains, locus YNL233W, strain BNI4, stronger effect = lower value 0.0542 | S. cerevisiae deletion strains, locus YNL248C, strain rpa49, stronger effect = lower value 0.0786 | S. cerevisiae deletion strains, locus YNL250W, strain rad50, stronger effect = lower value 0.0799 | S. cerevisiae deletion strains, locus YNL271C, strain bni1, stronger effect = lower value 0.0793 | S. cerevisiae deletion strains, locus YNL298W, strain CLA4, stronger effect = lower value 0.0698 | S. cerevisiae deletion strains, locus YNL307C, strain MCK1, stronger effect = lower value 0.0676 | S. cerevisiae deletion strains, locus YNL322C, strain KRE1 (second series), stronger effect = lower value 0.067 | S. cerevisiae deletion strains, locus YNR049C, strain mso1, stronger effect = lower value 0.0571 | S. cerevisiae deletion strains, locus YNR052C, strain pop2, stronger effect = lower value 0.0609 | S. cerevisiae deletion strains, locus YOL006C, strain TOP1, stronger effect = lower value 0.104 | S. cerevisiae deletion strains, locus YOL012C, strain htz1 0.142 | S. cerevisiae deletion strains, locus YOL147C, strain pex11, stronger effect = lower value 0.0571 | S. cerevisiae deletion strains, locus YOR001W, strain rrp6, stronger effect = lower value 0.0678 | S. cerevisiae deletion strains, locus YOR061W, strain CKA2, stronger effect = lower value 0.0453 | S. cerevisiae deletion strains, locus YOR069W, strain VPS5, stronger effect = lower value 0.0468 | S. cerevisiae deletion strains, locus YOR070C, strain gyp1, stronger effect = lower value 0.0583 | S. cerevisiae deletion strains, locus YOR080W, strain dia2, stronger effect = lower value 0.0655 | S. cerevisiae deletion strains, locus YOR083W, strain WHI5, stronger effect = lower value 0.0646 | S. cerevisiae deletion strains, locus YOR106W, strain vam3, stronger effect = lower value 0.0717 | S. cerevisiae deletion strains, locus YOR136W, strain idh2, stronger effect = lower value 0.0693 | S. cerevisiae deletion strains, locus YOR144C, strain elg1, stronger effect = lower value 0.0562 | S. cerevisiae deletion strains, locus YOR184W, strain ser1, stronger effect = lower value 0.0649 | S. cerevisiae deletion strains, locus YOR231W, strain MKK1, stronger effect = lower value 0.119 | S. cerevisiae deletion strains, locus YOR265W, strain rbl2, stronger effect = lower value 0.0574 | S. cerevisiae deletion strains, locus YOR270C, strain vph1, stronger effect = lower value 0.104 | S. cerevisiae deletion strains, locus YOR290C, strain snf2, stronger effect = lower value 0.0649 | S. cerevisiae deletion strains, locus YOR316C, strain cot1, stronger effect = lower value 0.0595 | S. cerevisiae deletion strains, locus YPL051W, strain arl3, stronger effect = lower value 0.0626 | S. cerevisiae deletion strains, locus YPL078C, strain atp4, stronger effect = lower value 0.0787 | S. cerevisiae deletion strains, locus YPL106C, strain sse1, stronger effect = lower value 0.0958 | S. cerevisiae deletion strains, locus YPL240C, strain hsp82, stronger effect = lower value 0.0557 | S. cerevisiae deletion strains, locus YPL241C, strain CIN2, stronger effect = lower value 0.0472 | S. cerevisiae deletion strains, locus YPL256C, strain CLN2, stronger effect = lower value 0.127 | S. cerevisiae deletion strains, locus YPR119W, strain clb2, stronger effect = lower value 0.062 | S. cerevisiae deletion strains, locus YPR141C, strain kar3, stronger effect = lower value 0.0789 | S. cerevisiae deletion strains, locus YPR163C, strain tif3, stronger effect = lower value 0.0707 | S. cerevisiae deletion strains, locus YPR167C, strain met16, stronger effect = lower value 0.0615 | S. cerevisiae deletion strains, strain wtn01, stronger effect = lower value 0.0584 | S. cerevisiae strains, strain wild type, stronger effect = lower value 0.0556
